Source: PubChem BioAssay (NCI)
This is part of a sample that, as a whole, favours compounds with a hit. Of some 83,000 tested, about 20% had one in any assay.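 Cell lines were cultured in 96-well plates, exposed to a single compound concentration, and assessed for percent growth 48 hours later.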 Unmarked numbers belong to inactive results. Activity calls are given as the source filed them. Rule for the calls: active = growth percent below 10; inactive = the rest.

How the values were obtained:
Test in all cases: NCI-60 one-dose screen, 48 h (100 = growth as untreated, 0 = no growth, -100 = all killed)
Conditions in all cases: 10 µM unless noted
NCI-H23 lung = test system: NCI-H23 lung
NCI-H226 lung = test system: NCI-H226 lung
NCI-H322M lung = test system: NCI-H322M lung
HOP-62 NSCLC = test system: HOP-62 NSCLC
NCI-H460 lung = test system: NCI-H460 lung
HOP-92 NSCLC = test system: HOP-92 NSCLC
NCI-H522 lung = test system: NCI-H522 lung
A549/ATCC NSCLC = test system: A549/ATCC NSCLC
786-0 renal = test system: 786-0 renal
COLO 205 colon = test system: COLO 205 colon
DU-145 prostate = test system: DU-145 prostate
K-562 leukemia = test system: K-562 leukemia
MALME-3M melanoma = test system: MALME-3M melanoma
MDA-MB-231 breast = test system: MDA-MB-231 breast
RXF 393 renal = test system: RXF 393 renal
SF-268 CNS = test system: SF-268 CNS
SF-295 CNS = test system: SF-295 CNS
SF-539 CNS = test system: SF-539 CNS
UACC-257 melanoma = test system: UACC-257 melanoma
M14 melanoma = test system: M14 melanoma

SMILES	growth (NCI-H23 lung)	growth (NCI-H226 lung)	growth (NCI-H322M lung)	growth (HOP-62 NSCLC)	growth (NCI-H460 lung)	growth (HOP-92 NSCLC)	growth (NCI-H522 lung)	growth (A549/ATCC NSCLC)	growth (786-0 renal)	growth (COLO 205 colon)	growth (DU-145 prostate)	growth (K-562 leukemia)	growth (MALME-3M melanoma)	growth (MDA-MB-231 breast)	growth (RXF 393 renal)	growth (SF-268 CNS)	growth (SF-295 CNS)	growth (SF-539 CNS)	growth (UACC-257 melanoma)	growth (M14 melanoma)
Cc1cc(C(O)CN(C)C)cc2c1ccc1cc(C(C)C)ccc12 (stereo not given)	30.1%	33.6%	-10.1% (active)	50.2%	-35.7% (active)	5.86% (active)	-25% (active)	32.9%	14.5%	-78.1% (active)	55.7%	-20.2% (active)	-77.3% (active)	-35.1% (active)	-47.8% (active)	62.2%	-66.1% (active)	71.5%	-74.4% (active)	-100% (active)
O=C(Nc1cccc(Cl)c1)Nc1ncc(CCNc2ncnc3ccsc23)s1	30.6%	10.8%	55.5%	11.8%	20.1%	40.9%	13%	14.9%	42.1%	-4.76% (active)	50.6%	13.8%	19%	41.5%	-0.457% (active)	39.4%	20%	24%	11.5%	10.3%
C/C(=C(/c1ccc(Cl)cc1)c1ccc(OCCN2CCCCC2)cc1)c1ccccc1	76.3%	98.7%	91.4%	68.8%	74.4%	83.6%	81.4%	57.2%	75.6%	11.8%	97.6%	13.2%	76.9%	80.2%	84.7%	90.5%	83.8%	69.6%	80.3%	67.1%
CS(=O)(=O)N1CCc2c(-c3cnc(N)nc3)nc(N3CCOCC3)nc21	22.9%	5.8% (active)	-12.9% (active)	4.78% (active)	10%	-22.5% (active)	10.5%	-0.665% (active)	-13.7% (active)	-6.6% (active)	13.5%	22.3%	-17.6% (active)	30.4%	-36.2% (active)	14.7%	-34.7% (active)	-45.1% (active)	-18% (active)	10.4%
COc1ccc(/C(C)=C(\c2ccc(Cl)cc2)c2ccc(OCCN3CCCCCC3)cc2)cc1	51.3%	60.6%	79.5%	48.4%	32.3%	79.5%	51.5%	39.4%	59.7%	17.2%	70.1%	10.4%	51.9%	57.4%	69.5%	72.3%	54.6%	56.8%	58.3%	60%
CCN(CC)c1cc2oc3cc(N)cc(=N)c-3nc2cc1C	13.9%	84.9%	91.7%	65.3%	74.6%	82.1%	43.4%	26.1%	62.6%	20.8%	85.7%	24.9%	1.85% (active)	26.7%	86.2%	64.5%	48.1%	1.94% (active)	32.9%	25.5%
FC(F)(F)c1ccc(CNc2ccc(Cc3c[nH]c4ncc(Cl)cc34)cn2)cn1	23.7%	9.04% (active)	33.2%	23.1%	44.5%	37.7%	9.44% (active)	5.16% (active)	-49.3% (active)	-72.4% (active)	61.2%	12.4%	15.9%	24.5%	-7.15% (active)	27.7%	13.6%	19.3%	7.18% (active)	11.5%
CCOc1cccc(/C=N/NC(=O)c2ccccc2Nc2ccnc(C(F)(F)F)c2)c1O	21.6%	-15.2% (active)	22.2%	-7.4% (active)	-8.7% (active)	25.2%	16.6%	15%	3.64% (active)	9.3% (active)	26.2%	15.5%	18.1%	47%	23.9%	13%	17.7%	0.222% (active)	10.2%	-29.2% (active)
CCNC(=O)Nc1nc2ccc(Oc3ccnc(C(=O)NC)c3)cc2s1	90.1%	84.5%	102%	76.1%	73.4%	70.6%	56.6%	62.4%	88.3%	56.1%	103%	8.24% (active)	67.3%	73%	103%	92.8%	70.5%	77.6%	87.1%	40.7%
Cn1cc(-c2[nH]c3cc(NC(=O)[C@H](N)C4CCCCC4)cc4c3c2C=NNC4=O)cn1	-12.7% (active)	26.1%	16.1%	-11.3% (active)	11.6%	-25.2% (active)	-66% (active)	14%	-18.9% (active)	-78.4% (active)	30.5%	-59.6% (active)	-56.2% (active)	-67.7% (active)	-85.1% (active)	-23.4% (active)	16.8%	-84.8% (active)	21.1%	-17.6% (active)
C=C1CC[C@@H]2[C@](C)(COC(C)=O)[C@H](OC(C)=O)CC[C@@]2(C)[C@@H]1C/C=C1/C(=O)OC[C@H]1OC(C)=O	80.9%	23.6%	101%	75.7%	98%	71.9%	-41.6% (active)	85.8%	-10.9% (active)	22%	50.9%	11.1%	77.7%	95.8%	-7.35% (active)	87.1%	95%	8.54% (active)	66.5%	35.4%
Cc1cc(Nc2ncc(Cl)c(Nc3ccccc3S(=O)(=O)C(C)C)n2)c(OC(C)C)cc1C1CCNCC1	-86.5% (active)	-64.8% (active)	-93.9% (active)	-94.5% (active)	-86.5% (active)	-92.3% (active)	-89.3% (active)	-99.8% (active)	-91.2% (active)	-88.2% (active)	-99% (active)	-53.5% (active)	-84.9% (active)	-88% (active)	-93.4% (active)	-95.3% (active)	-91.6% (active)	-98.9% (active)	-90.1% (active)	-95.2% (active)
CO[C@@H](C)Cn1c(=O)n(C)c2cnc3ccc(-c4cncc(C(C)(C)O)c4)cc3c21	-2.1% (active)	-12.7% (active)	-15.2% (active)	-14.5% (active)	5.83% (active)	-24% (active)	3.46% (active)	-11.7% (active)	-11.1% (active)	-24.6% (active)	13%	14.8%	-36% (active)	6.56% (active)	-47.2% (active)	7.58% (active)	-39.6% (active)	-39.5% (active)	-16.6% (active)	3.8% (active)
CC1(COc2ccc3c(c2)ncn3-c2ccc3cccc(N4CCC(N)CC4)c3n2)COC1	20.6%	19.9%	41.1%	2.15% (active)	-33% (active)	63.3%	-36.9% (active)	-35.2% (active)	-33.2% (active)	-66.5% (active)	15.9%	0.523% (active)	20.8%	4.69% (active)	-58.6% (active)	9.66% (active)	59.8%	-82.3% (active)	-50.3% (active)	2.82% (active)
O=C(c1ccc(F)c(F)c1Nc1ccc(I)cc1F)N1CC(O)([C@@H]2CCCCN2)C1	13.9%	39.4%	13.5%	17.7%	18.8%	-47.8% (active)	18.8%	14.2%	29.1%	-63.9% (active)	46.3%	-26.8% (active)	-21.8% (active)	0.9% (active)	-32.3% (active)	44.6%	54.9%	29.2%	-10.8% (active)	-30.6% (active)
